Results published in PubChem BioAssay AID602252 (Broad Institute, 2012).
The campaign covered roughly 300,000 compounds. About 2,700 (0.9%) were called active.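 The calls were made as follows: active = mean inhibition of at least 30% with at least half of replicates also reaching 30%; inconclusive = no clear call, values can overlap the other calls; inactive = the rest.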 Only a selection was taken, and actives are over-represented in it overall.

molecular target: Golgi-associated PDZ and coiled-coil motif-containing protein (Homo sapiens) (UniProt Q9HD26); assay: blockade of CAL PDZ-reporter peptide interaction – biochemical, fluorescence polarization, untagged CAL PDZ, HTS, primary screen (AID 602252); details: purified CAL PDZ, TMR-peptide fluorescence polarization, 1 h; at 24.9 µM; stronger effect = higher value;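 also: 0% = DMSO neutral control and 100% = excess unlabeled competitor peptide PRC23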

inhibition, inactive:
Cc1cccc(C(=O)N[C@H](C(=O)NCc2cccs2)C(C)C)c1 -0.924%
O=C(c1ccc2c(c1)C(=O)N(Cc1ccncc1)C2=O)N1CCN(S(=O)(=O)c2ccc(OC(F)(F)F)cc2)CC1 -4.84%
O=c1c(Cl)c(NC2CC2)cnn1-c1ccccc1 -0.978%
O=C1c2ccccc2C(=O)C1C(=O)C1CC1 -5.16%
Cc1[nH]n(-c2ccccc2)c(=O)c1N=Nc1ccccc1C(=O)N1CCCCC1 -3.5%
COc1cc(C(=O)OCC(=O)NC23CC4CC(CC(C4)C2)C3)cc(OC)c1OC -3.34%
CCN(CC(=O)NCc1ccc(Cl)cc1)C(=O)c1c(C)noc1C -2.21%
O=C(COC(=O)CNC(=O)c1ccccc1F)NCC(F)(F)F -0.464%
C=CCC[C@H](Cc1ccc(F)cc1)C(=O)OC[C@@H](Cc1c[nH]c2ccccc12)NC(=O)[C@H](CC=C)CC(=O)N[C@H](CO)Cc1ccccc1 -1.97%
O=C(CCC(=O)N1CCN(S(=O)(=O)c2ccc(Cl)cc2)CC1)NCc1cccc(C(F)(F)F)c1 -4.29%
COc1ccc(C(=O)CSc2nnc(COc3ccccc3)n2Cc2ccco2)cc1 -1.09%
C[C@H](CO)N1C[C@H](C)[C@@H](CN(C)Cc2ccc(-c3ccccc3)cc2)Oc2ccc(NC(=O)Cn3cnnn3)cc2C1=O -3.86%
COCCNC(=O)C1CCN(S(=O)(=O)c2ccc3c(c2)OCCO3)CC1 -1.23%
CCCc1cc(-c2n[nH]c(=S)n2Cc2ccccc2)cs1 -5.83%
COc1cccc2c1C(=O)c1c(O)c3c(c(O)c1C2=O)CC(O)(C(C)=NNC(=O)c1ccc(Cl)c(Cl)c1)CC3OC1CC(N)C(O)C(C)O1 (stereo unspecified) -11.4%
CC(C)OC(=O)c1ccc(NCc2cc(O)ccc2O)cc1Cl 0.191%
COc1ccccc1-c1nc(C#N)c(N2CCC(C(N)=O)CC2)o1 -2.05%
CC(=O)c1ccc(OCCCC(=O)Nc2ccc(C)c(S(=O)(=O)N3CCOCC3)c2)cc1 -2.79%
COc1ccc(/C=C2/CCCc3ccccc3C2=O)cc1 1.76%
FC(F)(F)Oc1ccc(NC(=S)NCc2ccccc2)cc1 2.02%
NC(=O)C1(N2CCCC2)CCN(Cc2ccccc2)CC1 -1.05%
CC1CC(C)CN(C(=O)C2CC(=O)N(c3ccc(F)cc3)C2)C1 (stereo unspecified) -2.8%
Cc1ccc(S(=O)(=O)N(C)C)cc1NC(=O)CN1c2cccc3cccc(c23)S1(=O)=O 1.34%
COC(=O)c1ccc(NC(=O)Nc2ccc(C)cc2)cc1 -0.88%
Cc1ccc(S(=O)(=O)N2C[C@@H]3CCCC[C@@H]3[C@@H](C)[C@H]2c2cn(Cc3ccccc3)c3ccc(F)cc23)cc1 -5.03%
COc1ccc(Nc2ncnc3sc(C)cc23)cc1 0.276%
O=C(Cn1c(-c2cscn2)nc2ccccc21)Nc1ccc(Cl)cc1 -17.7%
Cc1cc(C)c2c(-n3cccc3)c(NC(=O)OCc3ccccc3)sc2n1 -1.91%
CSCC(NS(=O)(=O)c1ccc(C)cc1)C(=O)O (stereo unspecified) 2.04%
CCOC(=O)C1CCCN(C(=O)C2CCN(S(=O)(=O)c3ccc(Cl)c(C(F)(F)F)c3)CC2)C1 (stereo unspecified) -2.17%
CN(C(=O)c1cccc(NC(=O)C2CCN(C(=O)OC(C)(C)C)CC2)c1)C1CCC1 -3.04%
CS(=O)(=O)N(CC(=O)Nc1ccc(F)cc1)C1CCCCC1 -14.6%
CCOc1ccc(C(=O)NCC(=O)N2CCCCCCC2)cc1OCC 2.87%
CCc1cccc(C)c1NC(=O)COC(=O)Cc1ccsc1 5.55%
Cc1ccc(NC(=O)c2ccc(Cl)nc2)cc1S(=O)(=O)N1CCOCC1 -1.23%
COC(=O)[C@]1(Cc2ccccc2)N[C@H](CN(C)S(=O)(=O)c2ccc(OC(F)(F)F)cc2)[C@@H]2C(=O)N(C)C(=O)[C@@H]21 -4.26%
O=C(CCc1ccc(S(=O)(=O)N2CCOCC2)cc1)NN=C1CCCCCCC1 -3.33%
COC(=O)[C@]1(Cc2ccccc2)N[C@H](CN(C)S(=O)(=O)c2ccc(OC(F)(F)F)cc2)[C@@H]2C(=O)N(Cc3ccccc3)C(=O)[C@@H]21 -5.9%
O=C(NNC(=O)c1ccccc1O)c1ccccc1O -3.61%
COc1cccc(/C=C/c2ccc3ccccc3n2)c1OC(C)=O -0.936%
O=C(C1CCN(Cc2ccc(Cl)cc2)CC1)N1CCN(Cc2ccc3c(c2)OCO3)CC1 2.38%
CN1CCN(C(=O)c2ccc(-c3ccc(Br)cc3)o2)CC1 -4.62%
COc1cc(/C=C2/C(=O)ON=C2C)ccc1OCc1ccccc1F -3.18%
CN1CCN(S(=O)(=O)c2ccc(N3CCN(c4ccccc4O)CC3)c([N+](=O)[O-])c2)CC1 -6.2%
COc1ccc2c(CC(=O)Nc3nnc(C4CC4)s3)coc2c1 -1.76%

inhibition, active:
Fc1ccc(-c2ccc(CNCc3ccccn3)o2)cc1Cl 52.7%
CCOC(=O)c1c(-c2ccc(-c3ccccc3)cc2)csc1NC(=O)CCC(=O)O 39.2%
CC(=O)c1ccc(OCC(O)CN2CCN(S(=O)(=O)c3cccc(Br)c3)CC2)cc1 (stereo unspecified) 35%
CC1(C)CCSC(/C=C/c2ccccc2)=N1 76.1%
N#CCCN1CCN(S(=O)(=O)c2ccc(S(=O)(=O)NC3CCCCC3)cc2)CC1 49.3%
CCOc1nc(OCC)nc(-n2cc(-c3ccccc3)nn2)n1 145%
O=C(NC1CCCC1)C1CC(=O)N(c2ccc(F)cc2)C1 (stereo unspecified) 53.1%
CC1(C)N=C(N)NC(Nc2ccc(Cl)cc2)=N1 46.4%
Cc1cc(N/N=C/c2ccccc2F)c2ccccc2n1 30.5%
Cc1c(C(N)=O)sc2ncn(CCOc3ccccc3)c(=O)c12 40.6%
Cc1cc(C)c2c(-n3cccc3)c(C(=O)NNS(=O)(=O)c3ccc(F)cc3)sc2n1 44.4%
